The campaign covered roughly 410,000 compounds. About 6,400 (1.6%) were called active. Entries that show only a call come without a potency. Not shown: some 20% with an inconclusive outcome. Calls follow the shape of the dose curve; as a rule, active = well fitted inhibition curve with a large enough effect; inconclusive = small, poorly fitted or top-dose-only effect; inactive = no such curve, though single readings can be large or run the other way. Many of the other results were omitted from the sample, so actives are more common in it than they were.
Each compound was assayed against Glucagon-like peptide 1 receptor (Homo sapiens) (UniProt P43220) (assay: qHTS of GLP-1 Receptor Inverse Agonists (Inhibition Mode)). Conditions: HEK293 GLP-1R CRE-luciferase, luminescence, 24 h, GLP-1R form is constitutively active; series mostly up to 38.3 µM.
How it was run: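 GLP-1R inverse agonism mode: basal reporter luminescence in engineered HEK293 cells measured after one day of compound exposure at 37 deg C, with a 12 min room-temperature detection step.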
Also: nearly all actives have a fitted effect of over 55% in size.
Potency is read from the fitted curve at half-maximal effect.

Chain of Glucagon-like peptide 1 receptor (Homo sapiens) (P43220 whole entry, looked up): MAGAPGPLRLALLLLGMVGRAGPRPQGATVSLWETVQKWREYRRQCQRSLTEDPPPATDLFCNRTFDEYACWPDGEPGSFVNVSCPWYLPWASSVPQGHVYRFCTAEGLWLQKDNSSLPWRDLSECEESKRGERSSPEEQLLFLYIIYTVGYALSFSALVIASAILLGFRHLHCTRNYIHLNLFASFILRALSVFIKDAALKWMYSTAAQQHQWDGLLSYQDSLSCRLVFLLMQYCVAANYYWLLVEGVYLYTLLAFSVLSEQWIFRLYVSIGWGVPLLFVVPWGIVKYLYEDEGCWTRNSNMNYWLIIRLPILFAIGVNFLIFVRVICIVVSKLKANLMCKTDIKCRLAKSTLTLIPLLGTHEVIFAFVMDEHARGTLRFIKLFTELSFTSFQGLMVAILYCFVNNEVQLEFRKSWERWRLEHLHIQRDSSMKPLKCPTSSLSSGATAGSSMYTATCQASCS

Structure (SMILES) | Potency
CCc1cccc(NC(=O)CN(c2ccc(C)c(C)c2)S(=O)(=O)c2ccsc2C(=O)OC)c1 | inactive
CCCCn1c(CN2CCN(CCO)CC2)nc2ccccc21 | inactive
COc1ccccc1N(C)S(=O)(=O)c1ccc(C(=O)NC2CCCCCC2)cc1 | 10 µM (active)
COc1ccc(C)cc1N(CC(=O)N1CCC(C)CC1)S(=O)(=O)c1ccc(C)cc1 | inactive
CCOc1cccc(C(=O)Nc2cnn(Cc3ccccc3)c2)c1 | 10 µM (active)
COc1ccc(S(=O)(=O)N[C@@H]2C=C[C@@H](CC(=O)N3CCc4ccccc4C3)O[C@@H]2CO)cc1 | inactive
C[C@@H]1CN([C@H](C)CO)C(=O)CCCn2nncc2CO[C@@H]1CN(C)C(=O)OCc1ccccc1 | inactive
Cc1ccc(F)c(S(=O)(=O)NC(=O)C2(C)CCN2C(=O)c2ccco2)c1 (stereo not drawn) | inactive
COc1ccc(CNCCCO)cc1OC | inactive
COCCN(C(=S)Nc1ccccc1OC)C1CCN(C(C)C)CC1 | inactive
CCc1cc(=O)oc2c(C)c(OCC(=O)NCCN3CCOCC3)ccc12 | inactive
COc1ccc(Nc2nnc(C)c3ccccc23)cc1 | inactive
CNc1cc(-c2c(OC)cccc2OC)ncn1 | inactive
CC(C)(C)OC(=O)Nc1ccc([C@@H](NC(=O)OC(C)(C)C)C(=O)OC(C)(C)C)cc1 | inactive
CC1(C(=O)O)CCN1C(=O)/C=C/c1ccccc1 (stereo not drawn) | inactive
Cc1nc(N2CCN(c3ccccn3)CC2)c2c(C)c(C(=O)Nc3ccc(F)cc3)sc2n1 | inactive
CCOc1cccc(-n2nnnc2-c2ccc(OC)cc2)c1 | 2.51 µM (active)
Oc1cccc(/C=N/Nc2ccc(Cl)nn2)c1O | 1.12 µM (active)
COc1ccc(Cl)cc1NC(=O)CN(C)C(=O)c1cc2ccccc2cc1OC | 10 µM (active)
CN(C)CCN(C(=O)CN1C(=O)c2ccccc2C1=O)c1nc2cc3c(cc2s1)OCCO3 | inactive
CCCS(=O)(=O)NC(=O)C1(C)CCN(C(=O)c2sccc2C)C1 (stereo not drawn) | inactive

Structure (SMILES) | Potency
CC(C)CCNC(=O)c1[nH]c(C(F)(F)F)nc1-c1ccccc1 | inactive
O=C(NCC(F)(F)F)c1ccc(S(=O)(=O)NCCc2ccc3c(c2)OCCO3)cc1 | inactive
O=C(/C=C/[C@H]1O[C@@H](n2ccc(=O)[nH]c2=O)[C@H](O)[C@@H]1O)NCc1ccccn1 | inactive
CCC1=Nc2cc(C(=O)NCC(C)c3ccccc3)ccc2Sc2ccc(C)cc21 (stereo not drawn) | 5.01 µM (active)
Cn1c(=O)c2c(nc(SCC(=O)Nc3ccccc3N3CCCCC3)n2C)n(C)c1=O | inactive
CN(CCO)C(=O)c1nc[nH]c1C(=O)N(C)Cc1ccccc1 | inactive
O=C(C1CCCN(S(=O)(=O)c2ccc([N+](=O)[O-])cc2)C1)N1CCCCC1 (stereo not drawn) | inactive
O=C(Nc1cccc2cccnc12)c1ccc2sc([C@H]3C[C@H](O)[C@@H](CO)O3)nc2c1 | inactive
COc1ccc(OC)c(CN2C(=O)CCC2(C)c2nnnn2Cc2ccccc2)c1 (stereo not drawn) | inactive
CN1/C(=c2/s/c(=C3/C(=O)N(c4ccccc4)NC3=Nc3ccccc3)n(C)c2=O)C(C)(C)c2ccccc21 | 1.41 µM (active)
Cc1ccc(OCc2n[nH]c(=S)n2-c2ccccc2)cc1 | inactive
O=C(CN1CCN(Cc2ccccc2)CC1)Nc1ccc(F)c(F)c1 | inactive
COc1ccc(NC(=O)COC(=O)C2COc3ccccc3O2)cc1 (stereo not drawn) | inactive
O=C(CCCN1C(=O)/C(=C/c2cccs2)SC1=S)Nc1ccc(O)cc1 | 5.01 µM (active)
CCc1cc(-c2nnn(CCC3COCCO3)c2CC)ccc1-c1cn(Cc2ccc3ccccc3c2)nn1 (stereo not drawn) | inactive
Cc1ccc(S(=O)(=O)CCC(=O)OCC(=O)N(C)Cc2ccccc2)cc1 | inactive
COc1ccc(S(=O)(=O)N(C)C)cc1NC(=O)COC(=O)c1n[nH]c2ccccc12 | inactive
COc1cc2[nH]c(=O)n(Cc3ccc(C(=O)NC4CCN(Cc5ccccc5)CC4)cc3)c(=O)c2cc1OC | inactive
CCc1noc(C)c1C(=O)Oc1ccc(N(C)S(=O)(=O)c2ccc(C)c(C)c2)cc1 | 12.6 µM (active)
O=c1[nH]cnc2c1c(-c1ccccc1)cn2-c1ccc(F)cc1 | inactive
Nc1nc2ncccn2c1-c1ccccc1 | inactive

Structure (SMILES) | Potency
CCCNC(=O)C1(C)CCN1C(=O)C1(c2ccccc2)CC1 (stereo not drawn) | inactive
Cc1nnsc1C(=O)Nc1cccc(Cl)c1C | inactive
CCOC(=O)[C@]12CCCC=C1N(CCC1=CCCCC1)C(=O)[C@H](CC(=O)NCCCOC)C2 | inactive
Cc1ccccc1S(=O)(=O)N1[C@@H](c2cccc(Cl)c2)C(C(=O)OC(C)(C)C)=CC[C@H]1c1ccc(Cl)cc1 | inactive
COc1cc(OC)c(C(=O)N2CCCC2)cc1OC | inactive
Oc1ccc(Br)cc1/C=N/Nc1ccccn1 | 2.82 µM (active)
COc1ccc(-c2nc(CCNC(=O)c3ccc(Br)o3)cs2)cc1 | inactive
CN(C)CCNC(=O)c1ccc(Cl)c2cc3ccccc3nc12 | 7.08 µM (active)
CCNC(=O)c1cc2c(c(-c3cccc(-c4cncnc4)c3)n1)[C@H](CCO)N(C(C)=O)C2 | inactive
COc1ccc(CN2CCC(C)(Oc3cccc(F)c3)C2)c2ccccc12 (stereo not drawn) | 11.2 µM (active)
COc1cccc(NC(=O)N(C)C[C@@H]2Oc3ncc(Br)cc3C(=O)N([C@@H](C)CO)C[C@H]2C)c1 | inactive
Nc1nc2c(ncn2[C@@H]2O[C@H](CNCc3ccc(OCCCN4CCOCC4)cc3)[C@@H](O)[C@H]2O)c(=O)[nH]1 | inactive
COc1ccc(C2(c3ccc(OC)cc3)NC(=O)N(CC(=O)Nc3cc(C)on3)C2=O)cc1 | inactive
OC(CNCC1CCCO1)Cn1c2ccc(Br)cc2c2cc(Br)ccc21 (stereo not drawn) | 5.62 µM (active)
Cc1ccc2nc(N(CCN(C)C)C(=O)C3=COCCO3)sc2c1 | inactive
CC(=O)c1nn(-c2ccc(OC(F)(F)F)cc2)nc1Nc1ccccc1 | inactive
COc1ccc(NC(=O)CSc2nccn2Cc2ccc3c(c2)OCO3)cc1 | inactive
Cc1cccc(CN2CCN(C3CN(Cc4cn(Cc5cc(C)cc(C)c5)nn4)S(=O)(=O)C3)CC2)c1 (stereo not drawn) | inactive
O=C(NNC(=O)C1CCC1)c1ccccc1 | inactive
COc1ccc(-c2nc3ccc(Br)cn3c2Cc2ccc(C)cc2)cc1OC | inactive
Cc1ccc(S(=O)(=O)N2CCN(c3ccccc3)CC2)cc1C | inactive

From PubChem BioAssay AID624417 (National Center for Advancing Translational Sciences (NCATS), 2012)
